Source: PubChem
Sampled rows, rich in hits. Any-hit rate of the full collection: about 3.3%.
Giardia FBPA inh – qHTS Assay for Inhibitors of Fructose-1,6-bisphosphate Aldolase from Giardia Lamblia | purified Giardia FBPA | A8B2U2 | AID 2451, 2010 | actives 0.71% (n = 290,000) | Potency, µM (highest dose often 59.6 µM), inactives show at the highest dose activity, negative = inhibition, actives largely listed as inhibitors; further: nearly all actives have a fitted effect of over 55% in size
Target sequence (A8B2U2 whole entry, looked up): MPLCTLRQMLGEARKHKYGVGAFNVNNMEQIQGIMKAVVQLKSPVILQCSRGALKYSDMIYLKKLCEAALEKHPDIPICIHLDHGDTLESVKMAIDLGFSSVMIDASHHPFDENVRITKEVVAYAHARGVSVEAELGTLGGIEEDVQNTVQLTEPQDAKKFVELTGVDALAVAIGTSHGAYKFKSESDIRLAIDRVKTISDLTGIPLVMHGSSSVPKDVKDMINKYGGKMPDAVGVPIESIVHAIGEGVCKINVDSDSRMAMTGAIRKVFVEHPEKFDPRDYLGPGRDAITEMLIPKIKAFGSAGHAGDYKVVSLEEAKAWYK
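40 nM FBPA preincubated 10 min at RT with compound (up to 57.5 uM final), then substrate plus GAPDH/TPI/NAD/arsenate coupling and diaphorase/resazurin added. Fluorescence read after 20 min at RT, 525/598 nm.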
RE007 growth inh – qHTS Assay for Inhibitors of the HIV-1 protein Vpr. S. pombe RE007 Vpr strain, BacTiter-Glo ATP luminescence, 24 h. Potency, µM (doses to about 92.2 µM), for the others: top-dose activity change, negative = less growth, most hits filed as inhibitors. actives 0.21% (n = 360,000). AID 651644, 2012; active means well fitted falling curve with a large enough effect; inconclusive means small, poorly fitted or top-dose-only effect; inactive means no such curve, though single readings can be large or run the other way; further: nearly all actives have a fitted effect of over 50% in size
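Fission yeast strain RE007, carrying one chromosomally integrated HIV-1 vpr copy, was seeded at OD 0.01 in PMG+AL medium with 23 nL pinned compound. After 24 h at 30 °C and 99% humidity, viability was read by BacTiter-Glo luminescence.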
Sm TGR block – qHTS Assay for the Inhibitors of Schistosoma Mansoni Peroxiredoxins. actives 3% (n = 360,000). Schistosoma mansoni thioredoxin glutathione reductase (TGR), Q962Y6. Potency, µM (highest dose often 114 µM), inactives show at the highest dose activity change, negative = inhibition, hits mostly inhibitors. purified TGR, DTNB reduction, TNB absorbance 405 nm; further: nearly all actives have a fitted effect of over 60% in size
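TGR 20 nM + NADPH 100 uM (dispensed conc.), cpd preinc 15 min RT; start with NADPH (500 uM addition) then DTNB (15 mM addition). Kinetic TNB absorbance, 405 nm filter. Four-parameter Hill fit across titration.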
TbPYK inhibitor – qHTS of Trypanosoma Brucei Inhibitors. TbPYK enzyme, Kinase-Glo Plus ATP luminescence, 45 min. Potency, µM (series often up to 76.8 µM), for the others: top-dose activity, negative = inhibition, actives largely listed as inhibitors. AID 624173, 2012. actives 0.12% (n = 410,000); further: nearly all actives have a fitted effect of over 50% in size
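Readout: single end-point luminescence (Kinase-Glo Plus, 10 min). Reaction conditions were TbPYK/substrate plus 130 uM ADP, 45 min at RT, pH 7.2 TEA buffer. No-enzyme wells served as controls, and data were normalized before concentration-response fitting.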
LmPK inh – qHTS Assay for Inhibitors of Leishmania Mexicana Pyruvate Kinase (LmPK); Q27686; purified LmPK, Kinase-Glo ATP luminescence, 1 h; Potency, µM (doses to about 57.5 µM), without a hit: at the top dose activity change, negative = inhibition, hits mostly inhibitors; actives 0.37% (n = 290,000); AID 1721, 2009
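Kinase-Glo luminescence read after 1 h RT reaction of 0.1 nM LmPK with 0.5 mM PEP and 0.1 mM ADP. Activity scaled between uninhibited and enzyme-free controls.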
* = called active by the depositor; ? = inconclusive; . = no result shown; [ ] = another dose, or the depositor's remark. Unless noted, the call rests on the fitted dose curve; in most records, active means well fitted curve in the direction sought with a large enough effect; inconclusive means small, poorly fitted or top-dose-only effect, or another doubt; inactive means no such curve, though single readings can be large; an effect the other way counts as inactive or inconclusive. On the % scale 0 is the no-effect control and ±100 the full control effect; potency means the concentration at half of the fitted maximal effect.

SMILES	Giardia FBPA inh	RE007 growth inh	Sm TGR block	TbPYK inhibitor	LmPK inh
O=C(CN1c2cccc3cccc(c23)S1(=O)=O)Nc1ccc(S(=O)(=O)N2CCOCC2)cc1	?	-14.5%	6.6%	-4.3%	1.0%
COc1ccc(C(=O)CCNc2ccc(F)cc2)cc1	0.4%	-5.4%	3.16µM*	1.7%	-1.2%
CC(=O)O[C@H]1CCC2C3CCC4=CC(=O)CCC4=C3C=C[C@@]21C (stereo partly specified)	-22.0%	-17.6%	5.01µM*	-12.4%	?
O=C(/C=C/c1ccccc1)Nc1sc2c(c1C(=O)O)CCC2	?	-29.8%	?	-8.0%	3.4%
Cn1ccnc1Sc1ccc(/C=N/NC(=O)c2ccccc2O)cc1[N+](=O)[O-]	-3.6%	0.6%	-2.4%	-3.1%	0.1%
c1ccc(COc2ccc(OCCCCN3CCCCC3)cc2)cc1	?	-11.9%	-7.4%	17.3%	2.2%
CCOC(=O)C1CCN(/C=C2/C(=O)NC(=S)N(c3cccc(OC)c3)C2=O)CC1	0.2%	9.1%	25.3%	-10.1%	-1.8%
COc1ccc(CCN(C)Cc2c(O)ccc3cc(Br)ccc23)cc1OC	-8.7%	-17.9%	3.98µM*	-7.8%	10.4%
c1ccc(Nc2cccc(Nc3ccccc3)n2)cc1	-20.9%	?	2.82µM*	3.3%	4.8%
COC(=O)C1=C(C)N(Cc2ccco2)C(=O)N[C@@H]1c1cccc(C(F)(F)F)c1	2.4%	.	28.2µM*	.	3.3%
Cc1cccc(NS(=O)(=O)c2nnc(NC(=O)c3cccc(C)c3)s2)c1	12.4%	-9.2%	-3.1%	0.4%	1.2%
O=c1c2c([N+](=O)[O-])cc([N+](=O)[O-])cc2sn1Cc1ccccc1	-22.7%	-38.3%	0.0%	1.58µM*	-6.0%
O=C(CCNc1ccc(Br)cc1)c1cccc([N+](=O)[O-])c1	-2.1%	?	0.398µM*	-17.7%	-0.2%
O=C1CC(Sc2nnc(-c3ccccc3O)o2)C(=O)N1c1ccccc1 (stereo unspecified)	1.8%	50.1µM*	3.98µM*	-8.0%	-3.0%
Nc1ncc2c(n1)CC(c1ccco1)CC2=O (stereo unspecified)	-14.0%	-6.6%	50.1µM*	-4.5%	-1.9%
CC(C)(C)c1cc(=O)n(-c2ccccc2)[nH]1	0.629µM*	-29.5%	-17.4%	3.5%	-1.3%
COC(=O)\C(C(C)=O)=C(/C=C/C=C/C=C/N(C)C)N(C)C	-16.1%	-13.2%	35.5µM*	-23.9%	-11.8%
c1ccc2[nH]c(CCCc3nc4ccccc4[nH]3)nc2c1	-21.9%	-3.5%	-12.0%	-6.6%	-2.2%
COc1ccc(C(=O)c2ccc(O)cc2)c(O)c1O	22.3µM*	.	.	.	.
O=C(/C=C/c1ccco1)N1CCc2ccccc21	-9.6%	?	7.94µM*	?	7.94µM*
CC(C)c1onc(C(=O)Nc2cccnc2Cl)c1[N+](=O)[O-]	-13.2%	-3.7%	44.7µM*	8.7%	-2.5%
Cc1c(C)c2ccc(OCC(=O)NCCN3CCOCC3)cc2oc1=O	.	-14.3%	3.3%	10.6%	9.1%
O=C(C1=C(O)C(=O)N(c2ncccn2)C1c1ccc(Cl)c(Cl)c1)c1ccco1 (stereo unspecified)	?	-7.0%	?	2.3%	-7.6%
Oc1ccc(NCc2cccs2)cc1	-9.3%	-15.3%	50.1µM*	?	-2.4%
O=C1CC(N2CCN(c3ccccn3)CC2)C(=O)N1c1ccc(F)cc1 (stereo unspecified)	10.9%	?	?	2.1%	5.6%[11.5 µM]
SMILES	Giardia FBPA inh	RE007 growth inh	Sm TGR block	TbPYK inhibitor	LmPK inh
O=C(O)CCCNc1cc(N2CCN(C3CCCCC3)CC2)c2noc3c2c1C(=O)c1ccccc1-3	.	.	-0.4%	-3.3%	.
CC(C)Nc1ccc(Nc2ccccc2)cc1	.	?	8.91µM*	?	.
CCCCn1nnnc1SCC(=O)NCc1ccco1	-8.6%	.	39.8µM*	1.9%	0.7%
CC(C)CC(=O)Nc1ccc(C(=O)CN2CCC(C)CC2)cc1	-18.2%	-19.8%	20µM*	1.4%	0.2%
CCOC(=O)C1(CC2CCCCO2)CCN(S(=O)(=O)c2cccc(F)c2)CC1 (stereo unspecified)	3.2%	-19.3%	5.8%	-1.5%	4.3%
CCCCC(=O)Nc1cccc(-c2ccc3nncn3n2)c1	1.8%	11.6%	3.7%	-3.7%	2.4%
Cn1c(N2CCOCC2)nc2c1c(=O)n(Cc1ccc(Cl)c(Cl)c1)c(=O)n2C	1.2%	2.3%	-0.6%	0.9%	2.6%
COc1ccc(C(c2c(O)ccc3ccccc23)N2CCOCC2)c(OC)c1 (stereo unspecified)	-5.2%	-5.3%	3.55µM*	-0.3%	4.7%
CCS(=O)(=O)c1oc(-c2ccc(F)cc2)nc1S(=O)(=O)c1ccccc1	.	.	0.708µM*	4.4%	.
O=C1CCC(C(=O)N(CCO)Cc2ccccc2)CN1CC1CCCCC1 (stereo unspecified)	-4.8%	-2.1%	1.3%	2.3%	5.6%
COc1ccccc1NC(=O)CCCCCN1C(=O)c2cccc([N+](=O)[O-])c2C1=O	7.3%	-4.4%	-7.3%	1.1%	0.2%
CCOC(=O)c1sc(S(C)(=O)=O)c2c1CCc1conc1-2	-27.0%	7.8%	12.6µM*	-1.3%	0.3%
Cc1ccsc1C(=O)NCC(c1cccs1)N1CCOCC1 (stereo unspecified)	.	3.3%	.	1.5%	.
Cc1ccc(CN(C)C(=O)c2ccc3c(c2)NC(=O)CS3)o1	-17.3%	2.7%	10µM*	-19.8%	-1.4%
O=c1c(-c2cc(O)c(O)c(O)c2)coc2cc(O)c(O)c(O)c12	5µM*	.	.	.	.
O=C(CSc1ccc(-c2ccco2)nn1)N1CCCCCC1	-5.4%	-5.9%	25.1µM*	-7.5%	-0.5%
CCOc1ccc(N=C/C=C/c2ccccc2)c(O)c1	?	-29.8%	39.8µM*	-12.3%	-12.5%
CC(=O)c1cccc(N2C(=O)CC(N3CCN(S(=O)(=O)c4ccccc4F)CC3)C2=O)c1 (stereo unspecified)	.	2.6%	.	0.0%	.
